In the library only some 3.8% were active in any assay of this set; here they are far more common.
PfM18AAP inh-1: blocks P. falciparum M18 aspartyl aminopeptidase; recombinant PfM18AAP, H-Glu-NHMec fluorogenic cleavage; inhibition, % at 7.35 µM; 1.2% of 290,000 active; AID 1822;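 active means inhibition above the campaign mean inhibition over all tested compounds plus 3 SD, cut at about 28% in these data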
pPAFAH inh: inhibitors of human plasma PAF acetylhydrolase (pPAFAH); Q13093; recombinant pPAFAH, FP-rhodamine probe fluorescence polarization; inhibition, % at 3.39 µM; 1.5% of 330,000 active; AID 463082;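 active means inhibition above the mean inhibition across the screen plus 3 SD, cut at about 25% in these data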;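 further: inhibitors block binding of the rhodamine activity-based probe so polarization drops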
PAFAH1B3 FP inh: blocks human PAF acetylhydrolase 1B catalytic subunit 3; Q15102; recombinant PAFAH1B3, FP-rhodamine probe, fluorescence polarization; inhibition, % at 3.39 µM; 0.28% of 340,000 active; AID 492972;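 active means inhibition above the screen-wide average of all tested compounds plus 3 SD, cut at about 25% in these data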
Target sequence (Q15102 whole entry, looked up): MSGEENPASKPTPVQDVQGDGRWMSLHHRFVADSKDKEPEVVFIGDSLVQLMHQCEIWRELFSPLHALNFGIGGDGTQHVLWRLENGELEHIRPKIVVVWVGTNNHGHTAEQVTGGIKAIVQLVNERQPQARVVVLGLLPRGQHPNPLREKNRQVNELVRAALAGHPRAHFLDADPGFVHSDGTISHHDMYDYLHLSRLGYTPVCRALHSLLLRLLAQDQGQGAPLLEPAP
PAFAH1B2 FP inh: blocks human PAF acetylhydrolase 1b catalytic subunit 2. recombinant PAFAH1B2, FP-rhodamine activity probe, fluorescence polarization. inhibition, % at 3.39 µM. 1.2% of 340,000 active;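 active means inhibition above the mean of all tested compounds plus 3 SD, cut at about 24% in these data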
Target sequence (P68402 whole entry, looked up): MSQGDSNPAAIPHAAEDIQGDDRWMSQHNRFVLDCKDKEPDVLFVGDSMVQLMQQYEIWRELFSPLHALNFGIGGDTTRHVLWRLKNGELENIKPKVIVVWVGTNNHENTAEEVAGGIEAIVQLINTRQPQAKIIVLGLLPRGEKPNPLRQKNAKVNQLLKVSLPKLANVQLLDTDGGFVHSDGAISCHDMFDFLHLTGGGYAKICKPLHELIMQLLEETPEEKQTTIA
Pemphigus Ab inh: human desmoglein-3 autoantibody binding inhibition; DSG3-coupled beads, scFv-anti-DSG3-GFP binding, flow cytometry; active compounds read low; P32926; binding (percent of control), % at 10 µM; 0.48% of 310,000 active; AID 588358;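 active means binding more than 3 SD below its plate's average and above zero; inconclusive means below that plate limit but binding exactly zero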;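 further: hits lower antibody fragment binding to DSG3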
PAFAH2 inh: inhibitors of human PAFAH2. Q99487. recombinant PAFAH2, FP-rhodamine activity probe, fluorescence polarization. inhibition, % at 3.39 µM. 0.99% of 340,000 active. AID 492956;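 active means inhibition above the mean over all tested compounds plus 3 SD, cut at about 30% in these data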;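 further: inhibitors block probe labeling of enzyme so polarization drops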
PfM18AAP inh-2: PfM18AAP inhibition, confirmation | 28% of 2,400 active | shares compounds with PfM18AAP inh-1 | inhibition, % at 7.35 µM | recombinant PfM18AAP, H-Glu-NHMec fluorogenic cleavage;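 active means mean inhibition over replicate wells above the hit cutoff set for the earlier primary screen, cut at about 29% in these data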
CTSL1 counter: counter-screen for PFM18AAP inhibitors: confirmation of human cathepsin L inhibitors. shares compounds with PfM18AAP inh-1. purified cathepsin L1, Z-Leu-Arg-MCA fluorescence. inhibition, % at 5.96 µM. 2,400 tested, under 10 active. AID 2178;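 active means average inhibition across replicates above the hit cutoff set in the earlier primary screen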
A number is an active result; . = inactive; ? = inconclusive; / = not tested or not shown.

SMILES	PfM18AAP inh-1	pPAFAH inh	PAFAH1B3 FP inh	PAFAH1B2 FP inh	Pemphigus Ab inh	PAFAH2 inh	PfM18AAP inh-2	CTSL1 counter
Nc1cc2c(cc1Br)-c1ccccc1C2=NO	/	/	.	.	.	.	/	/
CCCCn1c(-c2ccco2)n[nH]c1=S	.	.	.	.	.	.	/	/
Nc1nncn1C(=O)c1ccc(Cl)cc1Cl	37.1	.	.	.	.	.	51.1	.
COc1ccc(OC)c(S(=O)(=O)Nc2ccc(O)c(Sc3ncn[nH]3)c2)c1	64	.	.	.	.	.	36	.
N#C/C(=C\c1ccc(-c2cccc(C(F)(F)F)c2)o1)C(=O)Nn1cnnc1	33.5	.	.	.	.	.	.	.
CCOc1ccc2nc(-c3cc(NC(C)=O)ccc3O)sc2c1	.	.	.	.	.	.	/	/
CCC(=O)N/N=C/c1ccc(-c2ccc([N+](=O)[O-])cc2)o1	.	.	.	.	.	.	/	/
CCCC[n+]1c(C)sc2cc(OC)ccc21	.	.	.	.	.	.	/	/
CCC(C)NCCOCCOc1ccc(C)cc1Br (centres undefined)	32	.	.	.	.	.	.	.
CCN1C(c2ccc(F)cc2)=CS/C1=C(/C#N)c1nnc2n1-c1ccccc1SC2	/	/	/	/	.	/	/	/
O=[N+]([O-])c1ccc(-c2ccc(/C=N/n3cnnc3)o2)c(Br)c1	50.9	.	.	.	.	.	.	.
C#CC(C)OCC1CNC(=S)O1 (centres undefined)	/	/	/	/	.	/	/	/
CCOC(=O)C1=C(CS(=O)(=O)c2ccc(F)cc2)NC(=O)NC1c1ccc(O)c(O)c1 (centres undefined)	79.1	.	.	.	/	.	62.4	.
CC(C)n1c(=S)[nH]c2c1c(=O)[nH]c(=O)n2C	36	.	.	.	.	.	29	.
CCOc1ccc(OCC)c(NS(=O)(=O)c2ccc3c(c2)n(C)c(=O)c(=O)n3C)c1	.	.	.	.	.	.	/	/
O=C(O)C(Cc1ccccc1)N1C(=O)C=CC1=O (centres undefined)	/	/	/	/	.	/	/	/
COc1cccc(/C=N/Nc2ccnc(=O)[nH]2)c1O	43.0	.	.	.	.	.	.	.
COCCCNC(=S)NNC(=S)Nc1ccccc1	40	.	/	/	.	/	.	.
CCc1ccc(-n2ccc(=O)c(C(=O)O)n2)cc1	.	.	.	.	.	.	/	/
Cc1ccc(NC(=O)CSc2nc3cc(C(=O)NCC4CCCO4)ccc3c(=O)n2CC2CCCO2)cc1 (centres undefined)	/	/	/	/	.	/	/	/
COc1ccc(C(=O)NCC(c2ccco2)N2CCOCC2)cc1 (centres undefined)	/	/	/	/	.	/	/	/
O=C(CN1CCN(c2ccc(O)cc2)CC1)Nc1ccc2c(c1)OCCO2	38	.	.	.	.	.	.	.
Cc1[nH]c2ccccc2c1/C=N/NC(=O)c1ccccc1	.	.	.	.	.	.	/	/
COc1c2ccoc2nc2c(OC)c(OCC(OC(C)=O)C(C)(C)O)ccc12 (centres undefined)	.	.	.	.	.	.	/	/
COc1cccc(OCC(=O)NNC(=O)c2ccc3ccccc3c2O)c1	37	/	.	.	.	.	.	.
SMILES	PfM18AAP inh-1	pPAFAH inh	PAFAH1B3 FP inh	PAFAH1B2 FP inh	Pemphigus Ab inh	PAFAH2 inh	PfM18AAP inh-2	CTSL1 counter
Cc1cccc(NC(=S)NC2CCCCC2)n1	36	.	.	.	.	.	.	.
Cc1c(C(=O)Nc2cccc([N+](=O)[O-])c2)csc1-c1ccccc1	.	.	.	.	.	.	/	/
CC(=Nc1ccc(O)cc1)c1sc2ccccc2c1O	54.9	.	.	.	.	.	.	.
CCCC1(CCC)NC(=O)N(CC(=O)Nc2ccc(Cl)c(S(=O)(=O)N3CCOCC3)c2)C1=O	/	.	.	.	.	.	/	/
O=[N+]([O-])c1ccc(C(O)CN=Cc2ccc(O)cc2O)cc1 (centres undefined)	.	.	.	.	.	.	/	/
Cc1cc(NC(=O)CN2CCN(c3ccc(O)cc3)CC2)no1	35	.	.	.	.	.	.	.
